{
  "source": "the supplement of paper PMC12669032",
  "note": "Unmarked numbers belong to inactive results.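 Rule for the calls: active = AUC reduced over 20% with Padj below 0.05 in at least 2 of 3 replicates; inactive = otherwise.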",
  "data": [
    {"system": "Lactobacillus gasseri", "experiment": "growth AUC relative to DMSO control (median of replicates) (fraction); higher = more growth (less inhibition), active = hit call of the paper", "settings": "20 µM; 24 h", "procedure,_shortened": "(§1)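 Gut bacterial monocultures in mGAM were treated with 20 µM compound (1% DMSO) and grown anaerobically at 37 °C in round-bottom 96-well plates from OD600 0.05. OD600 was read hourly for 24 h, with the minimum OD set to 0. Area under the growth curve was normalised to the plate median of solvent-only wells, or to row and column medians on the industrial chemical plate. Each value is the median of three biological replicates, each grown on a separate day.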", "values": [
      {"smiles": "CC1(C)CCC(Cc2ccc(Cl)cc2)C1(O)Cn1cncn1", "note": "(centres undefined)", "growth AUC": 0.976},
      {"smiles": "CC(C)(C)C(O)C(Cc1ccc(Cl)cc1Cl)n1cncn1", "note": "(mixture of isomers)", "growth AUC": 0.947},
      {"smiles": "CC1(C)C(C=C(Cl)Cl)C1C(=O)OCc1cccc(Oc2ccccc2)c1", "note": "(mixture of isomers)", "growth AUC": 0.864},
      {"smiles": "O=[N+]([O-])C(Br)(CO)CO", "growth AUC": 0.958},
      {"smiles": "COc1cc(OC)nc(NC(=O)NS(=O)(=O)c2ncccc2C(=O)N(C)C)n1", "growth AUC": 0.93},
      {"smiles": "COC(=O)c1ccccc1S(=O)(=O)NC(=O)Nc1nc(C)cc(C)n1", "growth AUC": 0.94},
      {"smiles": "CCS(=O)(=O)c1nc2ccccn2c1S(=O)(=O)NC(=O)Nc1nc(OC)cc(OC)n1", "growth AUC": 0.88},
      {"smiles": "COc1cc(OC)nc(NC(=O)NS(=O)(=O)c2cc(NC=O)ccc2C(=O)N(C)C)n1", "growth AUC": 0.902},
      {"smiles": "O=C(Nc1ccccc1)Nc1cnns1", "growth AUC": 0.925},
      {"smiles": "CCSCCSP(=S)(OC)OC", "growth AUC": 1.06},
      {"smiles": "Clc1cc(Cl)c(Cl)cc1Cl", "growth AUC": 0.973},
      {"smiles": "COP(=S)(OC)Oc1cc(Cl)c(Br)cc1Cl", "growth AUC": 1.06},
      {"smiles": "CC(C)C1(C)N=C(c2ncccc2C(=O)O)NC1=O", "note": "(centres undefined)", "growth AUC": 0.946},
      {"smiles": "O=c1oc2ccccc2c(O)c1C1CCCc2ccccc21", "note": "(centres undefined)", "growth AUC": 1}
    ]},
    {"system": "Lactobacillus paracasei", "experiment": "growth AUC relative to DMSO control (median of replicates) (fraction); higher = more growth (less inhibition), active = hit call of the paper", "settings": "20 µM; 24 h", "procedure,_shortened": "as §1", "values": [
      {"smiles": "COP(=S)(OC)Oc1ccc(S(N)(=O)=O)cc1", "growth AUC": 1.05},
      {"smiles": "CCCCOC(=O)[C@@H](C)Oc1ccc(Oc2ccc(C#N)cc2F)cc1", "growth AUC": 0.939},
      {"smiles": "CCC(C)(C)c1ccc(O)cc1", "growth AUC": 0.999},
      {"smiles": "CCCCCCCCCc1ccc(O)cc1", "growth AUC": 1.01},
      {"smiles": "CC(C)OC(=O)Nc1ccccc1", "growth AUC": 1.04},
      {"smiles": "CCCCc1c(C)nc(NCC)nc1OS(=O)(=O)N(C)C", "growth AUC": 0.987},
      {"smiles": "CCOP(=S)(OCC)Oc1cc(-c2ccccc2)on1", "growth AUC": 0.964},
      {"smiles": "C=CC(N)=O", "growth AUC": 1.01},
      {"smiles": "CC(C)C(C(=O)OC(C#N)c1cccc(Oc2ccccc2)c1)c1ccc(OC(F)F)cc1", "note": "(centres undefined)", "growth AUC": 1.02},
      {"smiles": "Oc1ccccc1-c1ccccc1", "growth AUC": 0.923},
      {"smiles": "FC(F)C(F)(F)OCC(Cn1cncn1)c1ccc(Cl)cc1Cl", "note": "(centres undefined)", "growth AUC": 0.841},
      {"smiles": "Nc1ccc(Cc2ccc(N)c(Cl)c2)cc1Cl", "growth AUC": 1.07},
      {"smiles": "Nc1cccc(Cl)c1Cl", "growth AUC": 0.962},
      {"smiles": "COC(=O)NS(=O)(=O)c1ccc(N)cc1", "growth AUC": 0.903},
      {"smiles": "CC(C)=CC1C(C(=O)OCc2cccc(Oc3ccccc3)c2)C1(C)C", "note": "(mixture of isomers)", "growth AUC": 1.02},
      {"smiles": "COP(=S)(OC)SCC(=O)N(c1ccc(Cl)cc1)C(C)C", "growth AUC": 1.04},
      {"smiles": "CC(=O)O.CC(=O)O.CC(=O)O.NC(N)=NCCCCCCCCNCCCCCCCCN=C(N)N", "growth AUC": 0.834},
      {"smiles": "N#Cc1c(Cl)c(Cl)c(Cl)c(C#N)c1Cl", "growth AUC": 0.872},
      {"smiles": "CCOP(=O)(NC(C)C)Oc1ccc(SC)c(C)c1", "note": "(centres undefined)", "growth AUC": 0.965},
      {"smiles": "[CH3][Hg][Cl]", "growth AUC": 1.04},
      {"smiles": "ClC1=C(Cl)C2(Cl)C3COCC3C1(Cl)C2(Cl)Cl", "note": "(centres undefined)", "growth AUC": 0.94},
      {"smiles": "c1cc2c3c(cccc3c1)CC2", "growth AUC": 1.01},
      {"smiles": "CO/N=C(/C(=O)OC)c1ccccc1COc1ccccc1C", "growth AUC": 0.881},
      {"smiles": "O=C(Nc1ccc(F)cc1F)c1cccnc1Oc1cccc(C(F)(F)F)c1", "growth AUC": 1.05},
      {"smiles": "ClC1=C(Cl)[C@]2(Cl)[C@@H]3[C@@H]4C[C@@H]([C@H]5O[C@@H]45)[C@@H]3[C@@]1(Cl)C2(Cl)Cl", "growth AUC": 0.959},
      {"smiles": "CC1(C)CCC(Cc2ccc(Cl)cc2)C1(O)Cn1cncn1", "note": "(centres undefined)", "growth AUC": 1.02},
      {"smiles": "CC(C)(C)C(O)C(Cc1ccc(Cl)cc1Cl)n1cncn1", "note": "(mixture of isomers)", "growth AUC": 1.01},
      {"smiles": "CC1(C)C(C=C(Cl)Cl)C1C(=O)OCc1cccc(Oc2ccccc2)c1", "note": "(mixture of isomers)", "growth AUC": 1.01},
      {"smiles": "O=[N+]([O-])C(Br)(CO)CO", "growth AUC": 0.999},
      {"smiles": "COc1cc(OC)nc(NC(=O)NS(=O)(=O)c2ncccc2C(=O)N(C)C)n1", "growth AUC": 0.889}
    ]}
  ]
}
